Source: PubChem BioAssay (NCATS)
Results filed as inconclusive are left out. Calls of active or inactive are those of the source. Unless noted, calls follow the shape of the dose curve; as a rule, active = well fitted curve in the direction sought with a large enough effect; inconclusive = small, poorly fitted or top-dose-only effect, or another doubt; inactive = no such curve, though single readings can be large; an effect the other way counts as inactive or inconclusive.

Legend:
[1] = AP1 Signaling Pathway (AID 357; active = well fitted curve in either direction with a large enough effect, not every such curve was filed as active; also: % is scaled to controls: 0 for no effect and ±100 for the full control effect); conditions: ME-180 AP-1-bla reporter, EGF-induced, beta-lactamase ratio, 5 h; at 38 µM (top of the series)
Outline: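 ME-180 cells with beta-lactamase reporter under AP-1 response element, stimulated with EC50 EGF; compounds tested in titration series, 5 h at 37 °C. CCF4 substrate added 2.5 h at room temperature; 460/530 nm emission ratio gave %activity and AC50.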

[2] = NFAT Signaling Pathway (AID 444; active = well fitted curve in either direction with a large enough effect, not every such curve was filed as active;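 also: carbachol stimulus at about its EC50 of 1 µM final; % is scaled to controls: 0 for no effect and ±100 for the full control effect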); conditions: Jurkat NFAT-bla M1, carbachol, beta-lactamase ratio, 5 h; at 38 µM (top of the series)
Outline: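 Jurkat cells carrying an NFAT-driven β-lactamase reporter and co-transfected muscarinic M1 receptor were treated with compound plus carbachol (1 uM final, an EC50 level) for 5 h at 37 °C. CCF4 loading followed for 1 h at RT; 460/530 nm ratio gave %activity.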

[3] = Stat Signaling Pathway (AID 446; active = well fitted curve in either direction with a large enough effect, not every such curve was filed as active;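 also: ME-180 cervical cancer cells given 40 pM IL-6 alongside compound; SIE-controlled beta-lactamase reporter measured as 460/530 nm FRET emission ratio; % is scaled to controls: 0 for no effect and ±100 for the full control effect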); conditions: ME-180 SIE beta-lactamase reporter, IL-6 stimulated, 5 h; at 38 µM (top of the series)
Outline: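 ME-180 cells carrying a SIE-driven beta-lactamase reporter are stimulated with 40 pM IL-6 for 5 h at 37C in the presence of compound. The 460/530 nm FRET substrate ratio is read after 2.5 h at RT. Data are normalised to 300 pM IL-6 and to 125 nM JAK inhibitor controls.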

[4] = molecular target: Glucocorticoid receptor (Homo sapiens) (UniProt P04150); assay: GR-GFP Redistribution (AID 450;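 active = compounds whose dose series gives a full or clear partial fitted curve of increased nuclear translocation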; also: potency is read from the fitted curve at half-maximal effect); conditions: U2OS GR-GFP nuclear translocation, laser cytometry, 2 h
[5] = molecular target: Glucocorticoid receptor (Homo sapiens) (UniProt P04150); assay: GR-EFC Redistribution (AID 451; calls by dose curve; also: potency is read from the fitted curve at half-maximal effect); conditions: CHO-K1 GR-EFC translocation, beta-gal luminescence, 2 h
Outline: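 CHO-K1 cells stably expressing nuclear-localized β-gal enzyme acceptor and GR fused C-terminally to the enzyme donor fragment; ligand-driven nuclear translocation restores β-gal by complementation. Compounds titrated up to 46 uM final, 2 h at 37 °C; luminescence read.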

[6] = molecular target: Mitogen-activated protein kinase 10 (Mus musculus) (UniProt Q61831); assay: JNK3 AlphaScreen Assay (AID 530; active = well fitted curve in either direction with a large enough effect, not every such curve was filed as active;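 also: kinase came from lysate of stimulated human HepG2 cells; signal reports phosphorylation of biotinylated GST-cJun 1-79 at Ser73 with 10 µM ATP; % is scaled to controls: 0 for no effect and ±100 for the full control effect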)
Outline: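 JNK3 came from HepG2 lysates pre-activated with IL-1beta and TNF-alpha and phosphorylated biotinylated GST-cJun (1-79) at 10 uM ATP, pH 7.6, room temperature. Compounds were titrated. AlphaScreen signal used anti-phospho-cJun (Ser73) antibody.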

[7] = molecular target: Guanine nucleotide-binding protein G(i) subunit alpha-1 (Homo sapiens) (UniProt P63096); assay: qHTS Assay for Inhibitors of RGS12 GoLoco Motif Activity (Green Fluorophore) (AID 879);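 also: 0% = labeled peptide with Gαi1 and full inhibition = labeled peptide alone without protein; negative values mean loss of peptide binding seen as reduced polarization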
Outline: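 Fluorescence polarization assay: 50 nM Gαi1 with 10 nM FITC-labeled RGS12 GoLoco peptide in 10 mM Tris pH 7.5, 150 mM NaCl, 0.1 mM GDP, 0.05% NP40, 10 min at room temperature with compound.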

[8] = qHTS Assay for Identification of Small Molecule Agonists for Thrombopoietin (TPO) Signaling Pathway (AID 917); also: % is scaled to controls: 0 for no effect and ±100 for the full control effect
Outline: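 Murine Ba/F3 cells stably expressing human TPO receptor and a Glycoprotein IIb promoter–luciferase reporter were IL-3-starved overnight, then treated with compounds plus TPO (26 pM final, its EC50) for 24 hrs at 37 C; luminescence was read.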

[9] = molecular target: Pyruvate kinase (Leishmania mexicana) (UniProt Q27686); assay: qHTS Validation Assay for Inhibitors of Leishmania Mexicana Pyruvate Kinase (AID 945);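 also: 0% = DMSO only neutral control wells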
Outline: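 Mutant LmPYK (E451W), 0.2 nM, plus 0.5 mM PEP and 0.1 mM ADP in 50 mM imidazole pH 7.2 containing 0.01% Tween 20 and 0.05% BSA. Incubated 1 h at room temperature; luminescence via PKLight, normalized to DMSO.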

[10] = molecular target: Pyruvate kinase PKM (Homo sapiens) (UniProt P14618); assay: qHTS Assay for Activators of Human Muscle Pyruvate Kinase (AID 954; active = well fitted curve in the direction sought with a large enough effect, not every such curve was filed as active;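 also: 0% = uninhibited enzyme and -100% = no enzyme or full thiadiazolimine inhibition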)
Outline: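 Purified human PKM2 (0.1 nM) with 0.5 mM PEP (Km) and 0.1 mM ADP in 50 mM imidazole pH 7.2, KCl, MgCl2, 1 h at room temperature; ATP formed read by coupled luciferase luminescence. Normalized to no-enzyme/110 uM thiadiazolimine inhibition; 0.3 nM enzyme column for activation.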

[11] = molecular target: Alpha-galactosidase A (Homo sapiens) (UniProt P06280); assay: Counterscreen for Glucocerebrosidase Inhibitors: qHTS Assay for Human alpha-Galactosidase at pH 4.5 (AID 992); also: 0% is about no effect
Outline: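 Human enzyme (2 nM) with 80 uM 4-methylumbelliferyl alpha-D-galactopyranoside in 50 mM citric acid, 0.005% Tween-20, pH 4.5, 20 min at room temperature. Compounds 0.7 nM–77 uM; fluorescence Ex 365/Em 440 after pH 10 stop; AC50 from Hill fits.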

[12] = molecular target: alpha-glucosidase (Oryza sativa, rice) (UniProt Q653V4); assay: Counterscreen for Glucocerebrosidase Inhibitors: qHTS Assay for Rice alpha-Glucosidase at pH 5.0 (AID 997);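 also: 0% = full activity with enzyme and -100% = basal without enzyme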
Outline: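 Rice alpha-glucosidase (4 nM final) with 400 uM 4-methylumbelliferyl-alpha-D-glucopyranoside in citrate buffer pH 5.0, 20 min at room temperature, stopped at pH 10; fluorescence 365/440 nm, compounds 0.7 nM–77 uM, AC50 from Hill fits.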

[13] = Validation of Assay for Modulators of Lamin A Splicing (AID 1459; active = well fitted curve in the direction sought with a large enough effect in the signal ratio; the % refers to the signal ratio;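 also: cells exposed to compound for two days before reading; 0% is about no effect; ratio rise marks activators and ratio drop marks inhibitors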)
Outline: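 S3 HeLa cells stably expressing a lamin A-EGFP splicing minigene and DsRed2 were seeded at 600 cells/well in Opti-MEM with 2% FBS, pin-dosed, and incubated 48 hrs at 37 °C, 5% CO2. Laser-scanning cytometry (488 nm) gave GFP/RFP total intensity ratio.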

[14] = molecular target: DNA repair nuclease/redox regulator APEX1 (Homo sapiens) (UniProt P27695); assay: qHTS Validation Assay for Inhibitors of the Human Apurinic/apyrimidinic Endonuclease 1 (APE1) (AID 1705)
Outline: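 Human APE1 was preincubated with compound for 15 min at room temperature, then 50 nM (final) THF-abasic double-stranded DNA substrate bearing 5'-TAMRA and 3'-BHQ-2 was added. Incision-driven fluorescence rise (ex 525/em 598 nm) was read kinetically.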

[15] = Counterscreen for APE1 Inhibitors: Fluorescent Dye Displacement Validation Assay (AID 1707);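 also: plate controls were ThO with dsDNA and no compound for no effect and ThO without dsDNA for full effect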
Outline: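 Thiazole Orange (250 nM) bound to 50 nM TAMRA-labelled dsDNA with tetrahydrofuran abasic site; displacement by DNA-binding compounds lowers fluorescence. Buffer 50 mM Tris-HCl pH 7.5, 50 mM NaCl, 2 mM MgCl2, 0.01% Tween-20; endpoint read at 480/540 nm.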

[16] = molecular target: Endonuclease 4 (Escherichia coli (strain K12)) (UniProt P0A6C1); assay: Counterscreen for APE1 Inhibitors: qHTS Validation Assay for Inhibitors of Endonuclease IV (AID 1708); also: % is scaled to controls: 0 for no effect and ±100 for the full control effect
Outline: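 2 nM enzyme was preincubated with compounds for 15 min at room temperature in 50 mM Tris-HCl pH 7.5, 50 mM NaCl, 2 mM MgCl2, 1 mM DTT, 0.01% Tween-20. 50 nM THF-abasic TAMRA/BHQ-2 duplex substrate started the reaction.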

[17] = qHTS for differential inhibitors of proliferation of Plasmodium falciparum line 7G8 (AID 1815);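 also: parasite growth measured after three days of incubation; plate controls were vehicle wells for no effect and reference inhibitor wells for full effect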
[18] = qHTS for differential inhibitors of proliferation of Plasmodium falciparum line GB4 (AID 1816); conditions: Potency: Plasmodium falciparum GB4 proliferation inhibition;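 also: parasite growth measured after 72 h incubation; 0% = vehicle DMSO and -100% = reference inhibitor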
[19] = qHTS for differential inhibitors of proliferation of Plasmodium falciparum line 3D7 (AID 1876);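 also: parasite growth measured after three days of culture; 0% = vehicle wells and -100% = reference inhibitor wells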
[20] = qHTS for differential inhibitors of proliferation of Plasmodium falciparum line D10 (AID 1877);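 also: parasites grown with compound for 72 h before DNA staining; plate controls were vehicle wells for no effect and reference inhibitor wells for full effect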
[21] = qHTS for differential inhibitors of proliferation of Plasmodium falciparum line Dd2 (AID 1882); conditions: Potency: Plasmodium falciparum Dd2 proliferation inhibition;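 also: compound exposure of 72 h on infected erythrocytes; plate controls were DMSO vehicle for no effect and 0.29 µM artemisinin for full effect; nearly all actives have a fitted effect of over 65% in size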
Outline: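 SYBR Green I DNA fluorescence read-out, ex 485/em 535 nm. Signals were normalized to 0.29 uM artemisinin and DMSO wells, then corrected using vehicle-only plates flanking each stack. Parasite growth ran 72 h in erythrocytes before lysis.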

[22] = qHTS for differential inhibitors of proliferation of Plasmodium falciparum line W2 (AID 1883); conditions: Potency: Plasmodium falciparum W2 proliferation inhibition;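 also: parasites grown with compound for 72 h before lysis and staining; 0% = vehicle wells and -100% = control inhibitor wells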
[23] = qHTS for differential inhibitors of proliferation of Plasmodium falciparum line HB3 (AID 1886); conditions: Potency: Plasmodium falciparum HB3 proliferation inhibition;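 also: parasites grown with compound for 72 h before SYBR Green readout; plate controls were vehicle for no effect and reference inhibitor for full effect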
[24] = qHTS Assay for Modulators of Human Peripheral Myelin Protein 22 (PMP22) Expression/Activity (AID 1967; active = well fitted curve in the direction sought with a large enough effect in the signal ratio; the % refers to the signal ratio;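 also: 0% = untreated cells and 100% end not stated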)
Outline: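 MSC80 mouse Schwann cells stably carrying Pmp22 promoter–green click beetle luciferase plus EF-alpha–red luciferase control were dosed for 24h at 37 °C. Dual-colour luminescence was filter-overlap corrected; %Activity came from green/red ratio versus untreated cells.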

[25] = molecular target: Ferritin light chain (Equus caballus) (UniProt P02791); assay: qHTS Validation Assay for Identification of Novel General Anesthetics (AID 2323); also: % is scaled to controls: 0 for no effect and ±100 for the full control effect
Outline: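 Competitive displacement of profluorescent 1-aminoanthracene (1-AMA, 50% saturated solution in PBS) from 10 uM horse-spleen apoferritin. Compounds incubated 10 min at room temperature; fluorescence read at 380 nm excitation/535 nm emission, normalized to free 1-AMA and complex, fitted with four-parameter Hill equation.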

[26] = molecular target: ATP-dependent DNA helicase Q1 (Homo sapiens) (UniProt P46063); assay: qHTS Validation Assay for Inhibitors of RecQ-Like Dna Helicase 1 (RECQ1) (AID 2353);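 also: plate controls were DMSO vehicle for no effect and enzyme-free control for full effect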
Outline: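 50 nM RECQ1T1 preincubated 15 min with compound in Tris pH 8.0 buffer with MgCl2, DTT, Tween-20 and 2.5 ug/ml poly(dI-dC); started with 200 nM TAMRA/BHQ-2 forked duplex and 2 mM ATP. Unwinding read as fluorescence (525/598 nm), two reads 2 h apart.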

[27] = molecular target: RecQ-like DNA helicase BLM (Homo sapiens) (UniProt P54132); assay: qHTS Validation Assay for Inhibitors of Bloom's syndrome helicase (BLM) (AID 2364);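 also: plate controls were DMSO vehicle for no effect and enzyme-free control for full effect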
Outline: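 BLM 50 nM in 25 mM Tris-HCl pH 8.0, 5 mM NaCl, 2 mM MgCl2, 1 mM DTT, 0.01% Tween-20, 2.5 ug/ml poly(dI-dC); 15 min cpd preinc, RT. Start: 200 nM forked DNA + 2 mM ATP (final). TAMRA read, 2 reads 2 h apart.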

[28] = Quantitative high throughput screen for delayed death inhibitors of the malarial parasite plastid, 48 hour incubation (AID 488752); also: % is scaled to controls: 0 for no effect and ±100 for the full control effect; nearly all actives have a fitted effect of over 65% in size
Outline: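 Erythrocytes infected with P. falciparum carrying an integrated firefly luciferase reporter (2% hematocrit, 0.1% parasitemia final) were exposed to compounds in RPMI 1640/0.5% Albumax for 48 h at 37 C, 5% CO2. Growth inhibition was scored as reduced luminescence.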

[29] = molecular target: M-phase phosphoprotein 8 (Homo sapiens) (UniProt Q99549); assay: qHTS Validation Assay for Inhibitors for MPP8 Chromodomain Interactions with Methylated Histone Tails (AID 488949); also: potency is read from the fitted curve at half-maximal effect; nearly all actives have a fitted effect of over 55% in size
Outline: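 MPP8 (50 nM) was preincubated with biotinylated H3(1-18)K9me3 peptide (50 nM) in PBS pH 7.4, 0.01% Tween-20 for 30 min at room temperature, then with compounds for 30 min; binding was detected by AlphaScreen.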

[30] = molecular target: Transient receptor potential cation channel subfamily V member 1 (Homo sapiens) (UniProt Q8NER1); assay: HTS Assay for Compounds that Act as Enhancers of the Vanilloid Receptor 1 (AID 488979); also: 0% is about no effect
Outline: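 TRPV1-expressing cells loaded with Fluo-8 calcium dye; compounds added and calcium influx read kinetically for 3 min (agonist phase), then capsaicin at EC20 added and read 2 min more for enhancement. Fluorescence ex 480/em 520 nm.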

[31] = molecular target: Thyrotropin receptor (Homo sapiens) (UniProt P16473); assay: qHTS Assay for Antagonists of the Thyroid Stimulating Hormone Receptor (AID 488980); also: 0% is about no effect
Outline: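 HEK293 cells transfected with human TSHR, suspended in HEPES-buffered HBSS with 70 uM RO 20-1724, were treated with compounds plus TSH at EC80 (4 nM final). cAMP was measured by competitive HTRF (cryptate anti-cAMP antibody, cAMP-d2 acceptor).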

[32] = molecular target: Thyrotropin-releasing hormone receptor (Homo sapiens) (UniProt P34981); assay: qHTS for Small Molecule Agonists and Allosteric Enhancers of Human TRH Receptor: Validation Screen for Agonists (AID 493127;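 active = calcium activation more than 3 SD above the typical response in the agonist read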;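 also: intracellular calcium rise by fluo-8 fluorescence before TRH EC20 addition; 0% is about no effect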); conditions: TRH receptor agonist cell assay; at 2 µM; active compounds read high
Outline: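 TRHR-expressing cells were plated overnight in serum-containing medium, then loaded with fluo-8 calcium dye at room temperature for 30 min–1.5 h. After a 10 s baseline, compound was pin-transferred and calcium fluorescence (ex 480/em 530) read kinetically for agonist response.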

[33] = Validation screen for small molecules that induce DNA re-replication in SW480 colon adenocarcinoma cells (AID 504364); also: 0% is about no effect
Outline: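 SW480 cells seeded at 250 per well were exposed to compound or DMSO for 48 hr at 37 C, 5% CO2, then stained with Hoechst for 40 min. DNA content per nucleus was imaged (405 nm ex, 500-530 nm em).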

[34] = molecular target: DNA dC->dU-editing enzyme APOBEC-3G (Homo sapiens) (UniProt Q9HC16); assay: qHTS for inhibitors of Vif-A3G interactions: Validation (AID 588379); also: 0% is about no effect
Outline: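 HeLa cells stably expressing Vif and A3G-eYFP, 700 cells/well, incubated overnight at 37 deg C, then exposed to compound overnight at 37 deg C. Inhibition of Vif-mediated degradation read as increased yellow fluorescence (Ex 488/Em 500-530) by laser-scanning cytometry.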

[35] = tested on: Zika virus NS2B-NS3 protease; assay: Primary screen GU AMC qHTS for Zika virus inhibitors (AID 1347154);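 also: 0% = no-inhibitor control and -100% = no-enzyme control; nearly all actives have a fitted effect of over 70% in size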
Outline: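 Unlinked Zika NS2B hydrophilic domain/NS3 protease domain noncovalent complex (25 nM final) in 10 mM Tris-HCl pH 8.0, 0.01% Tween 20, with AMC peptide substrate. Fluorescence (ex 340, em 450 nm) change over 15 min, room temperature; percent inhibition fitted to 4-parameter Hill equation.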

[36] = Primary qHTS for small molecule stabilizers of the endoplasmic reticulum resident proteome: Secreted ER Calcium Modulated Protein (SERCaMP) assay (AID 1508630); also: % is scaled to controls: 0 for no effect and ±100 for the full control effect
Outline: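 GLuc-SERCaMP-expressing SH-SY5Y cells, pretreated 16 h with compound, are challenged with thapsigargin to empty ER calcium stores; after 4 h, coelenterazine is added directly to the medium and luminescence is imaged.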

Sequence of Glucocorticoid receptor (Homo sapiens) (P04150 whole entry, looked up, the tested form may be a part): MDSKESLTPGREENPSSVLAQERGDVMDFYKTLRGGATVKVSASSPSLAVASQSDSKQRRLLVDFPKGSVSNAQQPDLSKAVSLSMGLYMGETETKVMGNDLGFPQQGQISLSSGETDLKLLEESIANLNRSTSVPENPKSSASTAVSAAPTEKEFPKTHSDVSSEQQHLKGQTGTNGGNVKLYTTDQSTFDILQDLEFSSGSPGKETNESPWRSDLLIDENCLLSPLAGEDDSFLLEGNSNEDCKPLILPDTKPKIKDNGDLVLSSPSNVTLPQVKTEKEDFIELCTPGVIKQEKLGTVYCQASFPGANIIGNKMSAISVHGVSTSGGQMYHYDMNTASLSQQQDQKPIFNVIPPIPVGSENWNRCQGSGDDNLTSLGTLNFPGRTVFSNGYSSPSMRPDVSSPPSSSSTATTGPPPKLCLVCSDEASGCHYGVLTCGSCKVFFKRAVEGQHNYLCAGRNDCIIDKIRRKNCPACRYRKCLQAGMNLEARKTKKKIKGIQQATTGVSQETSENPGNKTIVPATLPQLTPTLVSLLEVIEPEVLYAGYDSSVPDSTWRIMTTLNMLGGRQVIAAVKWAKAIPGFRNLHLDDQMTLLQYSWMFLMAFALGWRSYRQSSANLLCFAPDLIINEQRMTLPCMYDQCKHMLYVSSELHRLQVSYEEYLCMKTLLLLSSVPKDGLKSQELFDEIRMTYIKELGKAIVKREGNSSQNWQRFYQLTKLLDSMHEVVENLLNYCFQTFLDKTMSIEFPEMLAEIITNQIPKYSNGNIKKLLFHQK
Sequence of ATP-dependent DNA helicase Q1 (Homo sapiens) (P46063 whole entry, looked up): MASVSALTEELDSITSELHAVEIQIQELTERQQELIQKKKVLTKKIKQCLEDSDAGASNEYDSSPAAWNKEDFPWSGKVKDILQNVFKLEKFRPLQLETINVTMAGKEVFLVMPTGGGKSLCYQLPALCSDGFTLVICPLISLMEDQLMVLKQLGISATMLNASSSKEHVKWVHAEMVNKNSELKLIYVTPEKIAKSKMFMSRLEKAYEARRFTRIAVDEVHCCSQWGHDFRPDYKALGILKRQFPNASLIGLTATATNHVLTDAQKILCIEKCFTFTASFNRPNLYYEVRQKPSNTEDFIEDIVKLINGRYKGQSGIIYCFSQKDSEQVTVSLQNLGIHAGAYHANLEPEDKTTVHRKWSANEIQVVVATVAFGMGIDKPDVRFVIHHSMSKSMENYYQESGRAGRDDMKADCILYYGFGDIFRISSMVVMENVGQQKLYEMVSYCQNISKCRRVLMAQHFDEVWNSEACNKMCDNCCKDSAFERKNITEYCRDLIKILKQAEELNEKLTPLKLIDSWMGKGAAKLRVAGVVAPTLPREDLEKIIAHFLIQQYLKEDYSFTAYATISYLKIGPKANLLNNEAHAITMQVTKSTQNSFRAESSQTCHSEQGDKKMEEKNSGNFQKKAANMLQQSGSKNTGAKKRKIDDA
Sequence of Pyruvate kinase PKM (Homo sapiens) (P14618 whole entry, looked up): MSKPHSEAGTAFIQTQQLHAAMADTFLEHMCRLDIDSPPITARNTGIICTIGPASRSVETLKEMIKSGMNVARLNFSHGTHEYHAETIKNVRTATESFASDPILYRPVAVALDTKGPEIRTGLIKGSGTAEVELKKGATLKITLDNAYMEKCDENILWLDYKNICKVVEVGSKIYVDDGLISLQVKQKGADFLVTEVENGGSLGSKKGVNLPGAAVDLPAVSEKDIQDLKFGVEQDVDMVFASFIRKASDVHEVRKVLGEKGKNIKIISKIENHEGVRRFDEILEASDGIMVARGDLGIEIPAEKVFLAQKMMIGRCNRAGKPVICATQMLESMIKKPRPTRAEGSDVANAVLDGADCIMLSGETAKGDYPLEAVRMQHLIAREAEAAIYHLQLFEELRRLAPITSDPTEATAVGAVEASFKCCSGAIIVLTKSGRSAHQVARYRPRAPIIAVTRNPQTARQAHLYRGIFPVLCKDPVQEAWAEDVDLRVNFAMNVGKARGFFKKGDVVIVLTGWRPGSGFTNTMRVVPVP
Sequence of Thyrotropin-releasing hormone receptor (Homo sapiens) (P34981 whole entry, looked up): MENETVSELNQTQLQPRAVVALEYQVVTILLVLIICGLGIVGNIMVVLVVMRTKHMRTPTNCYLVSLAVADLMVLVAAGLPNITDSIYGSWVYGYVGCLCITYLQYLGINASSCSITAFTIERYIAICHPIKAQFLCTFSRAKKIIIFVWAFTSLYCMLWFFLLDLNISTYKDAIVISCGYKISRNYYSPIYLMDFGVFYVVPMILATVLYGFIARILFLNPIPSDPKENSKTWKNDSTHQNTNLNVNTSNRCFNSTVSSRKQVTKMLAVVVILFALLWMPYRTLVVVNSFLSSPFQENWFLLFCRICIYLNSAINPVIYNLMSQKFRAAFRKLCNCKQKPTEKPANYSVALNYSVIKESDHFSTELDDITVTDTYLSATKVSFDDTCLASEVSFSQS
Sequence of Thyrotropin receptor (Homo sapiens) (P16473 whole entry, looked up): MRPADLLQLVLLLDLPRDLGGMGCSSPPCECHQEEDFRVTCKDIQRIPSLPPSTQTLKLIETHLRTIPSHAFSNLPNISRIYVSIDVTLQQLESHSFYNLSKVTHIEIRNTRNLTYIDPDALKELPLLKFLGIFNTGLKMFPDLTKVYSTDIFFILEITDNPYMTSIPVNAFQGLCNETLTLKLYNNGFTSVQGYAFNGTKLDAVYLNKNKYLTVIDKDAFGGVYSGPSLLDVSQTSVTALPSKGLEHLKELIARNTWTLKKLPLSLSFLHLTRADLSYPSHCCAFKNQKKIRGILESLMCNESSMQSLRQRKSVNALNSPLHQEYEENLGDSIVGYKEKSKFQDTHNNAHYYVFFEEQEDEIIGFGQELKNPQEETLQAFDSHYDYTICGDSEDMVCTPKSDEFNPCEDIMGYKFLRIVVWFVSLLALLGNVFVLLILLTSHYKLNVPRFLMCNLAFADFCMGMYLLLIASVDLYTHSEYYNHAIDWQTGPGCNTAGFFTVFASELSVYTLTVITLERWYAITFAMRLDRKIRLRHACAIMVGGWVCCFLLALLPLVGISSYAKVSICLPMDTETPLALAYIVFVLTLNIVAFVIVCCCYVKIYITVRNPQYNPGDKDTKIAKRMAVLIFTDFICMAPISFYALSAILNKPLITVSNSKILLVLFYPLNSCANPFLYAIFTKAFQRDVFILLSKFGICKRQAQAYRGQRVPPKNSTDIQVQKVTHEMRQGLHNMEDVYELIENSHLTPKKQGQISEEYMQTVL
Sequence of M-phase phosphoprotein 8 (Homo sapiens) (Q99549 whole entry, looked up): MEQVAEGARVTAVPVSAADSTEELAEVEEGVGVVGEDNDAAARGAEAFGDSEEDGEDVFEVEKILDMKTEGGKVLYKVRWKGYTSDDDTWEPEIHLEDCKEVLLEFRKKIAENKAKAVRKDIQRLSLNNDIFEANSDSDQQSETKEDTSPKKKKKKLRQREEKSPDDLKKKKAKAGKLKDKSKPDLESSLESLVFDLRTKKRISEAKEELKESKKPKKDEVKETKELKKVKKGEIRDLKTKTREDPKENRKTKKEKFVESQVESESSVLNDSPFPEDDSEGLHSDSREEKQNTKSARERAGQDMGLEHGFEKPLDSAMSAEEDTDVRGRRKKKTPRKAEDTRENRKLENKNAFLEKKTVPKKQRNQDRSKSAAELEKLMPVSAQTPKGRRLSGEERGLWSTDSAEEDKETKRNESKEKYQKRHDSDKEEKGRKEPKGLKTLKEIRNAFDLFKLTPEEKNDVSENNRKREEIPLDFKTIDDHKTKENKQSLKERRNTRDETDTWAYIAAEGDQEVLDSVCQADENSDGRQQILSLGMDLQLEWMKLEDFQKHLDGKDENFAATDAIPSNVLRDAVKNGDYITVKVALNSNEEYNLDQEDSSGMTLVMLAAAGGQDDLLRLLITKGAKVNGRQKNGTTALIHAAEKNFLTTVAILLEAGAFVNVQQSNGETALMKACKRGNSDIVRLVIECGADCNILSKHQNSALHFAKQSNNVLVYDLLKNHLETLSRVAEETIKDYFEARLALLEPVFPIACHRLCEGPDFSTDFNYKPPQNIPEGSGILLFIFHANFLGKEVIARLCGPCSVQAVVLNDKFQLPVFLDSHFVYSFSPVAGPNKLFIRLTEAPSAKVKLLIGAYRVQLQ
Sequence of DNA repair nuclease/redox regulator APEX1 (Homo sapiens) (P27695 whole entry, looked up): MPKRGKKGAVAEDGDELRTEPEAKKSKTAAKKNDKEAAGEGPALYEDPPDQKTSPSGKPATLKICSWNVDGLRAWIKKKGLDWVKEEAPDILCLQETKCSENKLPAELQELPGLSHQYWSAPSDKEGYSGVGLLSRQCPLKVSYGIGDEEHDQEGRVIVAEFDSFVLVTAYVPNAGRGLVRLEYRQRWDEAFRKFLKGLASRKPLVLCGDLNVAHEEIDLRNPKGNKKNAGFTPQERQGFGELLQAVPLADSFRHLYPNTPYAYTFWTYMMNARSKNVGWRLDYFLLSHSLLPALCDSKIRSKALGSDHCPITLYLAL
Sequence of Ferritin light chain (Equus caballus) (P02791 2-175 limits assumed): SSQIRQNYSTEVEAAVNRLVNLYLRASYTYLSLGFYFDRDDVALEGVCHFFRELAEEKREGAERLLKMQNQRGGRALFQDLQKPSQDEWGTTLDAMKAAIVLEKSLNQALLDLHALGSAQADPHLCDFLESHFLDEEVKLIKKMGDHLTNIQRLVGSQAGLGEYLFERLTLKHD
Sequence of DNA dC->dU-editing enzyme APOBEC-3G (Homo sapiens) (Q9HC16 whole entry, looked up): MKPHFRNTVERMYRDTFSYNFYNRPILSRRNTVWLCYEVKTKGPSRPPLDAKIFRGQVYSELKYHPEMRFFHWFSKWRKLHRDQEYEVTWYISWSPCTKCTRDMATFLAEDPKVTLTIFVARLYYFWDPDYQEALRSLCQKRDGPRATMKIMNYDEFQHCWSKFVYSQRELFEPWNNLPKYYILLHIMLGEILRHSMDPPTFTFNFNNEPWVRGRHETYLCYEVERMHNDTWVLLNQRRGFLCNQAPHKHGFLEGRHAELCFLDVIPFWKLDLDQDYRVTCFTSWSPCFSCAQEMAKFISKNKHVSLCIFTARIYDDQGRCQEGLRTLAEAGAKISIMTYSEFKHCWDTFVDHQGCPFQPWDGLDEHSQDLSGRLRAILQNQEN

CN(C)CCCCSC(=N)N
active: Potency [29] 50.1 µM
inactive: activity change, negative = inhibition [1] 1.82% | activity change, negative = inhibition [2] 1.09% | activity, negative = inhibition [3] -29.5% | Potency [4] > 46 µM | Potency [5] > 46 µM | Potency [6] | outcome [7] | Potency [8] | Potency [9] | outcome [10] | outcome [11] | outcome [12] | outcome [13] | Potency [14] | Potency [15] | Potency [16] | Potency [17] | Potency [18] | Potency [19] | Potency [20] | Potency [21] | Potency [22] | Potency [23] | outcome [24] | outcome [25] | Potency [26] | Potency [27] | Potency [28] | outcome [30] | outcome [31] | activation [32] 1.19% | outcome [33] | Potency [34] | Potency [35] | Potency [36]

Cc1ccc(CC2(O)CCN(CCOc3ccc(O)cc3)CC2)cc1
inactive: Potency [35]
